Some targets named below: FXR1(1-2) (Homo sapiens, UniProt P51114); IGF2BP2(1-2) (Homo sapiens, UniProt Q9Y6M1); RBPMS (Homo sapiens, UniProt Q93062).
Assay in all cases: protein domain microarray probed with biotinylated miRNA; Domain array: 20 mM Tris-HCl pH 7.4, 200 mM KCl, 0.2 mM EDTA, 0.05% NP40, 2 ug/ul heparin, overnight 4 C. ORF array: PBS pH 7.0 with RNase inhibitor, 100 ng RNA; high values mean tight binding
Details in all cases: ssRNA

The target of the next test is T1, RBM19(1) (Homo sapiens, UniProt Q9Y4C8).
T1 sequence: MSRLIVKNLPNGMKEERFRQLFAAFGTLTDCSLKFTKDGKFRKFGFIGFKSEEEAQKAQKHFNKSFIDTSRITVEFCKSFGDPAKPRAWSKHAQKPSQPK

A further test concerns the target T2, SFRS12 (Homo sapiens, UniProt Q8WXA9).
T2 sequence: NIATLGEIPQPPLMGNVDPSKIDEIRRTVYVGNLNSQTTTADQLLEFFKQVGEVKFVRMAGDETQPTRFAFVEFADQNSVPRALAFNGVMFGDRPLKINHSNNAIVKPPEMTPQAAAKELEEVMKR

The target of another test is T3, STAU2(4) (Homo sapiens, UniProt Q9NUL3).
T3 sequence: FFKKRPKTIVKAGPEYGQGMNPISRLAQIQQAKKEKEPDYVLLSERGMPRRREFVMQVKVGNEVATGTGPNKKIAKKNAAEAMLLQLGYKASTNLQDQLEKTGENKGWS

A further test concerns the target T4, RBM11 (Homo sapiens, UniProt P57052).
T4 sequence: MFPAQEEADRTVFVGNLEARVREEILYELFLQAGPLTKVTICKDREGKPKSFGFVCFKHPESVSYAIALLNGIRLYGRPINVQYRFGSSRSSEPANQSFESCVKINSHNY

In the next test the target is T5, REXON (Homo sapiens, UniProt Q96IC2).
T5 sequence: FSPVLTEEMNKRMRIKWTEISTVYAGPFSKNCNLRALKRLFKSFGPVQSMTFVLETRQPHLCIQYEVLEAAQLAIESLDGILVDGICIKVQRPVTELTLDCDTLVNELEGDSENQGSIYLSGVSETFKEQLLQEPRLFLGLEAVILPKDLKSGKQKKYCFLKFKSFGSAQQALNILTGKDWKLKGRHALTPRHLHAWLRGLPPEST

For a further test, the target named is T6, TRA2B (Homo sapiens, UniProt P62995).
T6 sequence: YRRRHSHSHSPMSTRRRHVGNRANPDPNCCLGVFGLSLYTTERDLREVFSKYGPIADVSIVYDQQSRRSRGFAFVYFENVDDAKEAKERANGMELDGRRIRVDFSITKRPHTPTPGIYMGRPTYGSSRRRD

The next test concerns the target T7, RAVER1 (Homo sapiens, UniProt Q8IY67).
T7 sequence: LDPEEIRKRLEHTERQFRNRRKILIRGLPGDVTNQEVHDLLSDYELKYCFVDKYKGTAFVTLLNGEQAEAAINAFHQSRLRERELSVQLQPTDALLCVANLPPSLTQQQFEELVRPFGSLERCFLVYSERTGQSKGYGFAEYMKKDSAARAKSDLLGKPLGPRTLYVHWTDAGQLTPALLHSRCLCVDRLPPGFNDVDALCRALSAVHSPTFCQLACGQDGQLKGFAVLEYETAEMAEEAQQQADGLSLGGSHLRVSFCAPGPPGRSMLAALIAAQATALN

Sequence of RBPMS (Q93062 1-125): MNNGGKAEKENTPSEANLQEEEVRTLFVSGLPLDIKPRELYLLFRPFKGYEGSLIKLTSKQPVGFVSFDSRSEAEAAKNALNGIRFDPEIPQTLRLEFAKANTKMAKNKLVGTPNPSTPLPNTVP
Sequence of FXR1(1-2) (P51114 201-372): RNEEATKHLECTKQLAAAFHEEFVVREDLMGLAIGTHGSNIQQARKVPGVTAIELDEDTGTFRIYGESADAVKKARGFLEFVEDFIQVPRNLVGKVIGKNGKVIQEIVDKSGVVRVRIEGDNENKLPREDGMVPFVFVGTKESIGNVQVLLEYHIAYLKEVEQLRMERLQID
Sequence of IGF2BP2(1-2) (Q9Y6M1 176-362): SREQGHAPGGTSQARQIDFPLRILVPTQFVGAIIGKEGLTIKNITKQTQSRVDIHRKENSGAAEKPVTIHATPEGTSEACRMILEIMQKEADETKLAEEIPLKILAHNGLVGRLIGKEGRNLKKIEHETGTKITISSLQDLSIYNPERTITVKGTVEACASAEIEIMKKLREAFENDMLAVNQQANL

In the case of UAGCUUAUCAGACUGAUGUUGA, the binding signal with RBM19(1) is 37.3 ± 6.15 fluorescence intensity; in the test with FXR1(1-2) it was 31.1 ± 0.919 fluorescence intensity; with SFRS12, 30.2 ± 10.4 fluorescence intensity.

Consider AGAGGUAGUAGGUUGCAUAGUU, for which the binding signal with STAU2(4) was determined as 100.36 ± 0.0283 fluorescence intensity; with RBM19(1), 400 ± 17.2 fluorescence intensity; in the test with RBM11, 28 ± 4.14 fluorescence intensity; in the test with REXON it was 106 ± 7.17 fluorescence intensity; in the test with IGF2BP2(1-2), 23 ± 1.49 fluorescence intensity; in the test with FXR1(1-2), 46.8 ± 0.523 fluorescence intensity. The values for the binding signal with RBPMS, with TRA2B and with SFRS12 were 754 ± 55.2 fluorescence intensity, 1220 ± 41.8 fluorescence intensity and 364 ± 21 fluorescence intensity, respectively.

UGAGGUAGUAGGUUGUGUGGUU: the binding signal with STAU2(4) came out at 275.8 ± 2.53 fluorescence intensity; in the test with RBM19(1) it was 592 ± 96.6 fluorescence intensity; with RBM11, 26.6 ± 2.58 fluorescence intensity; in the test with RAVER1, 22.3 ± 5.17 fluorescence intensity; with REXON, 198.5 ± 0.0919 fluorescence intensity; with IGF2BP2(1-2), 31.4 ± 2.92 fluorescence intensity. In addition, the binding signal is 436 ± 32.2 fluorescence intensity with FXR1(1-2), 168 ± 4.32 fluorescence intensity with RBPMS, 748 ± 54 fluorescence intensity with TRA2B and 314 ± 21.7 fluorescence intensity in the test with SFRS12.

For the sequence UGAGGUAGUAGGUUGUAUGGUU, the binding signal in the test with STAU2(4) was determined as 168 ± 2.52 fluorescence intensity; in the test with RBM19(1) it was 519 ± 35.8 fluorescence intensity; in the test with RBM11, 36.7 ± 5.74 fluorescence intensity; with RAVER1, 26.62 ± 0.0495 fluorescence intensity; in the test with REXON, 102 ± 6.23 fluorescence intensity; with IGF2BP2(1-2) it was 26.07 ± 0.24 fluorescence intensity. Further, the binding signal was 95 ± 11.4 fluorescence intensity with FXR1(1-2), 145 ± 43.8 fluorescence intensity with RBPMS, 1050 ± 32.8 fluorescence intensity with TRA2B and 264 ± 26.8 fluorescence intensity with SFRS12.

For the sequence UGAGGUAGUAGGUUGUAUAGUU, the binding signal in the test with STAU2(4) was determined as 31.34 ± 0.269 fluorescence intensity; in the test with RBM19(1) it was 132 ± 21 fluorescence intensity; with RAVER1, 21.1 ± 4.28 fluorescence intensity; with REXON, 30.1 ± 0.375 fluorescence intensity; with FXR1(1-2), 34.3 ± 0.7 fluorescence intensity; in the test with RBPMS, 63.4 ± 5.39 fluorescence intensity. The binding signal with TRA2B is 97.2 ± 22.2 fluorescence intensity; with SFRS12 it was 44.9 ± 2.62 fluorescence intensity.

In the case of CAGUGCAAUGAUGAAAGGGCAU, the binding signal in the test with STAU2(4) turned out to be 92.53 ± 0.0283 fluorescence intensity; with RBM19(1) it was 249 ± 33.6 fluorescence intensity; with RBM11 it was 25.7 ± 8.53 fluorescence intensity; with REXON, 88.4 ± 1.34 fluorescence intensity; with IGF2BP2(1-2) it was 24.1 ± 3.02 fluorescence intensity; in the test with FXR1(1-2), 111.8 ± 0.544 fluorescence intensity. In addition, the binding signal with RBPMS amounted to 844 ± 72.7 fluorescence intensity; in the test with TRA2B, 656 ± 15.9 fluorescence intensity; with SFRS12 it was 243 ± 4.09 fluorescence intensity.

The record behind these values is article PMC11574364.
